{"source": "PubChem BioAssay (NCATS)", "note": "Inconclusive results are not listed. Values without a mark were called inactive. Active and inactive are the calls of the source. Calls follow the shape of the dose curve; as a rule, active = well fitted curve in the direction sought with a large enough effect; inconclusive = small, poorly fitted or top-dose-only effect, or another doubt; inactive = no such curve, though single readings can be large; an effect the other way counts as inactive or inconclusive."}
{"molecular_target": "Rap guanine nucleotide exchange factor 3 (Homo sapiens) (UniProt O95398)", "sequence (O95398 whole entry, looked up)": "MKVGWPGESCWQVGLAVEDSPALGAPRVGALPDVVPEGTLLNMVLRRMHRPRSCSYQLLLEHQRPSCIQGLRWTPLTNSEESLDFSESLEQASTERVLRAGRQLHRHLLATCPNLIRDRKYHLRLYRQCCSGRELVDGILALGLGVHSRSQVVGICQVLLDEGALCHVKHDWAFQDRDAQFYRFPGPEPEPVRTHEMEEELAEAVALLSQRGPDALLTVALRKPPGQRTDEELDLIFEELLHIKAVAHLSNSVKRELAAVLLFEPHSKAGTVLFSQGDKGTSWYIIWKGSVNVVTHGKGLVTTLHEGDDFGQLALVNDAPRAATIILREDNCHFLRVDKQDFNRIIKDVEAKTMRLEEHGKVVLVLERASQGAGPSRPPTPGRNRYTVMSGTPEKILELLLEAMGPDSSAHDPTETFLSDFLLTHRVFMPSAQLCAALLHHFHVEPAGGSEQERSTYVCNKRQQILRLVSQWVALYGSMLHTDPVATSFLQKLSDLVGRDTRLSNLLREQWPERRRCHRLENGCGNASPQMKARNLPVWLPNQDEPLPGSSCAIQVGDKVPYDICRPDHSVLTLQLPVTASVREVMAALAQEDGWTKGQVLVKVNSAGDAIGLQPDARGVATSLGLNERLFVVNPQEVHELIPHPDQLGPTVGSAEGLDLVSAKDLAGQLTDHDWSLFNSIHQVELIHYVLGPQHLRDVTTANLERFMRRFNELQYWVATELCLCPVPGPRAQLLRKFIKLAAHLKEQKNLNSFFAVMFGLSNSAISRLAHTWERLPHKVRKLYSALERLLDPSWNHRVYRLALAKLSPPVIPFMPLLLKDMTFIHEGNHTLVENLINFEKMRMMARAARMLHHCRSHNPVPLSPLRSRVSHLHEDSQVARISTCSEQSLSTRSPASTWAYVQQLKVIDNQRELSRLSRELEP", "experiment": "Counterscreen qHTS for antagonist of cAMP-regulated guanine nucleotide exchange factor 3 (EPAC1) (AID 1645888);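 also: fluorescence loss as bound BODIPY-GDP is released from Rap1B; % of control where 0% means no effect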", "settings": "Rap1B-BODIPY-GDP nucleotide exchange, fluorescence; series mostly up to 154 µM; activity change, negative = inhibition: at the top concentration", "in_short": "(§1)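 Rap1B-BODIPY-GDP 250 nM + GDP 50 uM; cpds 7-pt, final 9.74 nM–152 uM (activator mode) or from 7.32 nM upwards (inhibitor mode); RT; FI 480/540 nm at 5 and 30 min, then ± cAMP, reread.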"}
{"smiles": "COC(=O)CCc1nc2cc(Cl)ccc2n(Cc2ccccc2)c1=O", "activity change, negative = inhibition": "10.6%"}
{"smiles": "COC(=O)C1=NN(c2ccc(C)cc2)C2(S1)SC(C(C)=O)=C(C)N2c1ccccc1", "note": "(centres undefined)", "activity change, negative = inhibition": "2.21%"}
{"smiles": "Cc1ccc(NC(=O)CSc2nnc(-c3cc4occc4n3C)n2-c2ccccc2C)c(Cl)c1", "activity change, negative = inhibition": "19.4%"}
{"smiles": "CC(=O)Nc1ccc(Nc2c3c4c(cccc4n(C)c2=O)C(=O)c2ccccc2-3)cc1", "activity change, negative = inhibition": "40.7%"}
{"smiles": "O=C1c2ccccc2-c2onc3c(Br)cc(NC4CCCCC4)c1c23", "activity change, negative = inhibition": "8.06%"}
{"smiles": "CCCN1CC=C2C(C#N)=C(N)C(C#N)(C#N)C(c3cccc(OC)c3OC)C2C1", "note": "(centres undefined)", "activity change, negative = inhibition": "29.9%"}
{"smiles": "O=C(NCCOc1ccc(F)cc1)c1ccccc1SCc1ccccc1", "activity change, negative = inhibition": "18.3% [at 30.8 µM]"}
{"smiles": "CCSc1nnc(-c2sc3nnc(-c4ccccc4)c(-c4ccccc4)c3c2N)o1", "activity change, negative = inhibition": "43.4%"}
{"smiles": "COCc1c(C(=O)N2CCc3ccccc32)oc2ccccc12", "activity change, negative = inhibition": "6.1%"}
{"smiles": "CC(=O)/C(=N\\Nc1ccccc1)Sc1cccc2cccnc12", "activity change, negative = inhibition": "-6.62%"}
{"smiles": "COc1ccc2c(c1)C(=O)CCC2c1ccccc1", "note": "(centres undefined)", "activity change, negative = inhibition": "27.5%"}
{"smiles": "Cc1ccccc1C(=O)O/N=C(\\c1ccccc1)c1ccccn1", "activity change, negative = inhibition": "3.56% [at 30.8 µM]"}
{"smiles": "Cc1ccc(N=Cc2c(O)n(-c3nccs3)c(=O)c3ccccc23)c(C)c1", "activity change, negative = inhibition": "7.45% [at 30.8 µM]"}
{"smiles": "CSc1ncccc1C(=O)OCc1c(F)cccc1Cl", "activity change, negative = inhibition": "38.7%"}
{"smiles": "CCOC(=O)c1ccc2[nH]cc(C(C)=O)c(=O)c2c1", "activity change, negative = inhibition": "27.4%"}
{"smiles": "COc1cccc(C(=O)c2sc3nc(-c4ccccc4)cc(C(F)(F)F)c3c2N)c1", "activity change, negative = inhibition": "157%"}
{"smiles": "CN(C)c1ccc(-c2cc3ccccc3c(=O)o2)cc1", "activity change, negative = inhibition": "9.24%"}
{"smiles": "CNC(=O)c1csc(Cc2c(Cl)sc3ccc(Cl)cc23)n1", "activity change, negative = inhibition": "9.85%"}
{"smiles": "CCN(CC)c1ccc2cc(C(=O)NNC(=O)c3ccc(S(=O)(=O)N4CCCCC4)cc3)c(=O)oc2c1", "activity change, negative = inhibition": "-0.16%"}
{"smiles": "O=C1N(Cc2ccccc2)c2ccc(Cl)cc2C12OCCO2", "activity change, negative = inhibition": "-8.76% [at 30.8 µM]"}
{"smiles": "COc1ccc(NC(=O)c2csc3c2CCCCC3)c(OC)c1", "activity change, negative = inhibition": "15%"}
{"smiles": "CC(C)(C)c1ccc(-n2nc(C#N)c(Cl)cc2=O)cc1", "activity change, negative = inhibition": "15.4%"}
{"smiles": "COC(=O)c1cc2oc(C)cc2n1Cc1ccc(C)cc1", "activity change, negative = inhibition": "24.1%"}
{"smiles": "N#C/C(=C\\c1ccc(Sc2ccc(Cl)cc2)o1)c1nc2ccccc2[nH]1", "activity change, negative = inhibition": "14.7%"}
{"smiles": "C=Cc1ccc(CC2(C)C(=O)Nc3ccc(-c4cccnc4)cc32)cc1", "note": "(centres undefined)", "activity change, negative = inhibition": "-15.8%"}
{"smiles": "CCCCNc1ccc2c3c(cccc13)C(=O)N(CCCC)C2=O", "activity change, negative = inhibition": "213% [at 30.8 µM]"}
{"smiles": "O=C(C(=Cc1ccc(O)cc1)c1ccccc1)c1ccccc1", "activity change, negative = inhibition": "1.02%"}
{"smiles": "COc1ccc(-c2csc3nc(C)nc(N4CCCCC4)c23)cc1OC", "activity change, negative = inhibition": "12%"}
{"smiles": "CC(=Nc1ccc(C)cc1C)c1sc2ccccc2c1O", "activity change, negative = inhibition": "21%"}
{"smiles": "CC(C)CC(=NNC(=O)c1ccncc1)c1cc(Cl)ccc1O", "activity change, negative = inhibition": "55.9%"}
{"smiles": "COCCN1C(=O)/C(=C/c2ccc(N3CCCC3)cc2)SC1=S", "activity change, negative = inhibition": "20.8%"}
{"smiles": "COc1cc2c(cc1OC)C1(C)N(CC2)C(C(C)=O)=NN1c1ccc(Cl)cc1", "note": "(centres undefined)", "activity change, negative = inhibition": "5.93% [at 30.8 µM]"}
{"smiles": "CN(C(=O)c1cc2c(cc1Br)OCO2)c1cccc2ccccc12", "activity change, negative = inhibition": "14%"}
{"molecular_target": "Rap guanine nucleotide exchange factor 3 (Homo sapiens) (UniProt O95398)", "experiment": "Counterscreen qHTS for agonist of cAMP-regulated guanine nucleotide exchange factor 3 (EPAC1) (AID 1645889); also: nearly all actives have a fitted effect of over 40% in size; also: potency is read from the fitted curve at half-maximal effect; as to activation: % of control where 0% means no effect", "settings": "EPAC1 Rap1B-BODIPY-GDP exchange, fluorescence; series mostly up to 154 µM; activation: at the top concentration", "in_short": "as §1"}
{"smiles": "COC(=O)C1=NN(c2ccc(C)cc2)C2(S1)SC(C(C)=O)=C(C)N2c1ccccc1", "note": "(centres undefined)", "activation": "23%"}
{"smiles": "O=C1c2ccccc2-c2onc3c(Br)cc(NC4CCCCC4)c1c23", "activation": "12.6%"}
{"smiles": "O=C(C1=NN(c2ccccc2)C2C(=O)N(c3ccccc3)C(=O)C12)c1ccccc1", "note": "(centres undefined)", "Potency": "15.8 µM (active)"}
{"smiles": "COc1cccc(C(=O)c2sc3nc(-c4ccccc4)cc(C(F)(F)F)c3c2N)c1", "Potency": "56.2 µM (active)"}
{"smiles": "Cc1cc([N+](=O)[O-])c2[nH]c(C(=O)N/N=C/c3ccccc3C(=O)O)c(-c3ccccc3)c2c1", "activation": "25.3%"}
{"smiles": "CCN(CC)c1ccc2cc(C(=O)NNC(=O)c3ccc(S(=O)(=O)N4CCCCC4)cc3)c(=O)oc2c1", "activation": "30.2%"}
{"smiles": "O=C1N(Cc2ccccc2)c2ccc(Cl)cc2C12OCCO2", "activation": "35.6% [at 30.8 µM]"}
{"smiles": "COc1ccc(NC(=O)c2csc3c2CCCCC3)c(OC)c1", "activation": "23.9%"}
{"smiles": "COC(=O)c1cc2oc(C)cc2n1Cc1ccc(C)cc1", "activation": "7.83%"}
{"smiles": "CCCCNc1ccc2c3c(cccc13)C(=O)N(CCCC)C2=O", "Potency": "20 µM (active)"}
{"smiles": "COc1cc2c(cc1OC)C1(C)N(CC2)C(C(C)=O)=NN1c1ccc(Cl)cc1", "note": "(centres undefined)", "Potency": "3.55 µM (active)"}
